In PubChem BioAssay (Tox21):
Results filed as inconclusive are left out. A number with no mark means an inactive call. Calls come from the whole dose curve.

The compounds below were run against Beta-2 adrenergic receptor (Homo sapiens) (UniProt P07550) (assay: Adrenergic beta2 receptor (ADRB2) small molecule agonists, cell-based qHTS assay (AID 1963593)). Conditions: CHO-ADRB2 cells, cAMP HTRF, 30 min; series mostly up to 92.4 µM; activation: at the top concentration.
Text: National Center for Advancing Translational Sciences [NCATS]
Division of Preclinical Innovation [DPI]
U.S. Environmental Protection Agency [EPA]
National Institutes of Environmental Health Sciences [NIEHS]
National Toxicology Program [NTP]
U.S. Food and Drug Administration [FDA]
Beta adrenergic receptors (Beta-ARs) belong to the G-protein coupled receptor (GPCR) superfamily, includes three subtypes - beta1, beta2, and beta3. Beta1-AR is the predominant receptor subtype expressed in the heart, and beta2-AR is expressed in the kidney, lung, blood vessel and in the heart, and beta3 is found in the adipocytes. Beta1 and 2 ARs couple to Gs protein and elevate cyclic adenosine mono phosphate (cAMP), which activates protein kinase A and leads to the downstream signaling responsible for the physiological actions. Beta-AR agonists or antagonists are the most prescribed therapeutic agents for heart failure and asthma, and these were one of the first target receptors for the rational drug design. Tox21 10K compound library was screened using the cAMP-Gs dynamic assay (Cisbio Bioassays, Shelton, CT) to identify agonists/antagonists of the Gs-coupled human adrenergic, beta2 receptor (ADRB2) in the CHO-ADRB2 cell line (Codex BioSolutions, Inc. Gaithersburg, MD), which stably over-expresses ADRB2. The principle of cAMP-Gs dynamic assay is based on HTRF technology, which facilitates the fluorescence resonance energy transfer (FRET) between donor Europium cryptate and acceptor d2-labeled cAMP. The cAMP generated within cells competes with the red acceptor, d2-labled cAMP, for binding to the monoclonal anti-cAMP-cryptate (Europium donor). An increase in intracellular cAMP leads to the disruption of FRET signal, and the signal is inversely proportional to the cAMP concentration. Isoproterenol HCl (Sigma-Aldrich, St. Louis, MO) was used as a positive control in the screening.
Tox21 Assay Protocol Summary:
CHO-ADRB2 cells were dispensed at 1,000/well in 4uL assay medium into white/solid 1536-well plates (Greiner Bio-One North America Inc., Monroe, NC) using a Multidrop Combi dispenser (ThermoFisher Scientific, Waltham, MA). The assay plates were incubated at 37C and 5% CO2 for an overnight (18-20hr). Then positive control and test compounds dissolved in DMSO were transferred to the assay plates at 23nL using a Pintool station (Wako, San Diego, CA). Following the compound and positive control transfer, 1uL stimulation mix containing 100uM IBMX and 25uM Ro-20-1724 was added to each well of the assay plates using BioRAPTR Flying Reagent Dispenser (FRD, Beckman Coulter, Brea, CA). The assay plates were incubated at room temperature for 0.5hr. Then 2.5ul each d2-labled cAMP and anti-cAMP-cryptate solutions were added separately to each well of the assay plates using an FRD and the assay plates were incubated at room temperature for 1hr.
% is set by controls: 0 for no effect and ±100 for the full control effect.

Sequence of Beta-2 adrenergic receptor (Homo sapiens) (P07550 whole entry, looked up): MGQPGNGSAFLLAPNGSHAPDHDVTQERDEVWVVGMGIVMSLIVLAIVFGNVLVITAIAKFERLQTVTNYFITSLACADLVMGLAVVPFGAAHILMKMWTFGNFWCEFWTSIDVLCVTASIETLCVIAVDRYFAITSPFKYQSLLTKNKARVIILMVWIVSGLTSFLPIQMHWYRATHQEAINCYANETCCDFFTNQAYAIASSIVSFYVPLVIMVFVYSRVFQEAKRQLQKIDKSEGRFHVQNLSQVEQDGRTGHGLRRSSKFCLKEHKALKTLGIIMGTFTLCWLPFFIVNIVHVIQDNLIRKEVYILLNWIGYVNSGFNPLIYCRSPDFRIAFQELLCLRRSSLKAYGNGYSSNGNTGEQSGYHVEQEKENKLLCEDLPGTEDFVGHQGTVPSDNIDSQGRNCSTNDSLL

| SMILES | activation |
| --- | --- |
| CCOC(=O)C(C)Oc1ccc(Oc2nc3ccc(Cl)cc3o2)cc1 (stereo not given) | -2.76% |
| COc1c2occc2c(OC)c2c(=O)cc(C)oc12 | 2.15% [at 42.5 µM] |
| COC(C)CCO (stereo not given) | 4.38% |
| O=C(CS)OCCOC(=O)CS | 0.789% |
| CC/C=C\C/C=C\C/C=C\CCCCCCCC(=O)OC | -27.7% |
| Nc1ccc(/C=C/c2ccc(N)cc2S(=O)(=O)O)c(S(=O)(=O)O)c1 | -7.68% [at 0.349 µM] |
| N[C@@H](Cc1ccc(O)cc1)C(=O)O | 15.9% [at 8.39 µM] |
| Cc1cccc(C(=O)O)c1O | -31.6% [at 42.5 µM] |
| COc1ccc(CCO)cc1 | 14% |
| CC(CN(CCN(CC(C)OCCO)CC(C)OCCO)CC(C)OCCO)OCCO (stereo not given) | -2.54% |
| Oc1ccc(-c2ccccc2)c(Cl)c1 | -31.8% |
| CCCOC(=O)c1c(Cl)c(Cl)c(Cl)c(Cl)c1C(=O)OCCC | -19.8% |
| Cc1c(C)c2c(c(C)c1OC(=O)c1cccnc1)CC[C@@](C)(CCC[C@H](C)CCC[C@H](C)CCCC(C)C)O2 | 5.63% [at 42.5 µM] |
| CC(=O)CCC1=C(C)CCCC1(C)C | 12.2% |
| Cc1c[nH]c(=O)[nH]c1=O | 10.9% |
| Cc1ccc(O)c(C(=O)c2ccccc2)c1 | 1.58% |
| CCCCNc1ccc(C(=O)OCCOCCOCCOCCOCCOCCOCCOCCOCCOC)cc1 | 8.79% [at 42.5 µM] |
| CC(C)Cc1ccc(CC(=O)O)cc1 | -26.9% [at 42.5 µM] |
| CCCCC/C=C\C=C\C(=O)OCC | 9.08% |
| O=CC=C(c1ccccc1)c1ccccc1 | -26.8% |

| SMILES | activation |
| --- | --- |
| Cc1ccccc1OCC(=O)O | 1.75% |
| [Cl][Au]([Cl])[Cl] | 18.5% |
| COc1ccc(OC(F)(F)F)cc1CN[C@H]1CCCN[C@H]1c1ccccc1 | -26.7% |
| CC(Cc1ccccc1)(NC(=O)CN)c1ccccc1 (stereo not given) | 13.5% [at 42.5 µM] |
| COCCOc1cc2cc(C(=O)NC3CCN(C(C)C)CC3)n(CC(=O)Nc3ccc(Cl)cn3)c2cn1 | 8.28% |
| CCCCN(CCO)CCCC | 8.23% |
| CCc1oc2ccccc2c1C(=O)c1cc(I)c(O)c(I)c1 | 7% [at 42.5 µM] |
| C[C@@H]1C[C@H]2[C@@H]3C[C@H](F)C4=CC(=O)C=C[C@]4(C)[C@@]3(F)[C@@H](O)C[C@]2(C)[C@@]1(O)C(=O)CO | 7.69% [at 42.5 µM] |
| O=C1c2ccccc2C(=O)c2c(O)ccc(O)c21 | 1.63% |
| CC(=O)NNC(C)=O | 0.981% |
| Nc1c(I)cc(I)c(C(=O)N(CCC(=O)O)c2ccccc2)c1I | -2.56% [at 42.5 µM] |
| O=C(O)c1cc(Br)c(O)c(Br)c1 | -4.14% |
| CC(=O)OC1C2(C)CCC(C2)C1(C)C (stereo not given) | -8.65% |
| CC(C)Nc1ccc(NC(C)C)c2c1C(=O)c1ccccc1C2=O | -21.2% [at 42.5 µM] |
| CO | 2.6% |
| O=C(Cl)c1ccc(Cl)cc1Cl | 6.38% |
| CCCCNCCCC | 18.6% |
| CCCCCCCCCO | 3.63% |
| CS(=O)(=O)c1ccc([C@@H](CC2CCCC2)C(=O)Nc2cnccn2)cc1Cl | 14.7% |
| CC[N+](C)(CC)CC | -14.3% |
